FLuc counter = counter-screen for miR-21 project: firefly luciferase inhibitors or activators; P08659; purified FLuc, Km substrates, luminescence inhibition; Potency, µM (doses to about 57.5 µM), without a hit: at the highest dose activity change, negative = inhibition, most hits filed as inhibitors; 6.9% of 360,000 active;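 further: plate controls were vehicle for no effect and reference inhibitor for full effect; nearly all actives have a fitted effect of over 55% in size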
Target sequence (P08659 whole entry, looked up): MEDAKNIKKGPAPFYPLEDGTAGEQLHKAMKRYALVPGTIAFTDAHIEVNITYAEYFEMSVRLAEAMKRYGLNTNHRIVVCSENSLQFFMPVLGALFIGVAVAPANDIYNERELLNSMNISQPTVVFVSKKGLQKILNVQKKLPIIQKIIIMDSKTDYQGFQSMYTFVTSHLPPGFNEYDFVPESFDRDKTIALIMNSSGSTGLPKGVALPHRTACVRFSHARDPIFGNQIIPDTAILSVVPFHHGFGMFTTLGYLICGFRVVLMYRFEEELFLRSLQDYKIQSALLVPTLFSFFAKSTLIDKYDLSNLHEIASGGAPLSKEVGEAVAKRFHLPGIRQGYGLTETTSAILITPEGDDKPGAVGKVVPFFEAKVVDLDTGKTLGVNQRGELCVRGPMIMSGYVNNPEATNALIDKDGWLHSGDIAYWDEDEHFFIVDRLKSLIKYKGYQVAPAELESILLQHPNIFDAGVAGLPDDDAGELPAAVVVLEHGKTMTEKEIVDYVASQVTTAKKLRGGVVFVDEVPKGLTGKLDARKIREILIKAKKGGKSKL
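Purified P. pyralis luciferase, 10 nM final, with Km-level 10 uM D-luciferin and 10 uM ATP in 50 mM Tris acetate pH 7.5, 10 mM Mg acetate, 0.01% Tween-20, 0.05% BSA; 6-point qHTS titration about 60 µM downward; luminescence read.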
Rab9 prom act = Rab9 promoter activation. Huh7 Rab9 promoter-luciferase reporter, luminescence, 24 h. Potency, µM (doses to about 9.22 µM), inactives show top-dose activation, negative = inhibition, usual class: activators. 2.8% of 320,000 active; further: % of control where 0% means no effect; nearly all actives have a fitted effect of over 60% in size
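Rab9 promoter-driven luciferase in stably transfected Huh7 cells; 1500 cells/well rested 2 h, exposed to compound in DMSO for 24 h at 37 °C, 5% CO2. Luminescence read 10 min after adding luciferase reagent at ambient temperature.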
Luc counter = Kinase-Glo luciferase inhibition (counter-screen); 0.28% of 200,000 active; Potency, µM (highest dose often 38.3 µM), without a hit: at the highest dose activity change, negative = inhibition, most hits filed as inhibitors; Kinase-Glo luciferase, ATP luminescence, 8 min; further: on the % scale 0 is the no-effect control and ±100 the full control effect; nearly all actives have a fitted effect of over 60% in size
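Substrate mix (final 50 mM imidazole pH 7.2, 50 mM KCl, 7 mM MgCl2, 10 uM ATP, 0.01% Tween 20, 0.05% BSA) plus pin-tool compound, then Kinase-Glo detection mix; 8 min ambient, luminescence read.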
NPC1 promoter act = activates the NPC1 promoter | Huh7 NPC1 promoter luciferase reporter, 24 h | 2.4% of 320,000 active | Potency, µM (top dose mostly 9.22 µM), for inactives: top-dose activation, actives largely listed as activators; further: % of control where 0% means no effect; nearly all actives have a fitted effect of over 60% in size
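Luminescence from an NPC1 promoter-driven luciferase reporter in stably transfected Huh7 cells was measured after 24 h compound treatment at 37 °C, followed by 10 min ambient incubation with luciferase detection reagent.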
ELG1 genotoxic = genotoxicity induction in ELG1-luciferase HEK293T cells. Potency, µM (highest dose often 46 µM), for the others: top-dose activity change, positive = activation, actives largely listed as activators. 1.3% of 330,000 active. HEK293T ELG1-luciferase reporter, luminescence, 16 h; further: % of control where 0% means no effect; nearly all actives have a fitted effect of over 60% in size
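HEK293T cells expressing luciferase-tagged ELG1 were exposed to compound or DMSO vehicle for 16 hr at 37 °C and 5% CO2. Luciferase activity was then measured with ONE-Glo after 30 min at room temperature.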
SMN2 splice up = SMN2 splice variant enhancement; HEK293 SMN2-luciferase splicing reporter, luminescence, 30-36 h; Potency, µM (series often up to 46.1 µM), for the others: at the top dose activity change, positive = activation, hits mostly activators; 2.8% of 210,000 active; AID 1458; further: % of control where 0% means no effect; nearly all actives have a fitted effect of over 55% in size
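HEK293 cells carry an SMN2 minigene-luciferase reporter in which exon 7 inclusion puts luciferase in frame. Cells were seeded at 2000 cells/well, attached for 10-12 hours, then exposed to compounds for 30-36 hours at 37C before ONE-Glo luminescence.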
* marks the source's active call; other numbers are inactive results; [ ] = dose if it differs, or a comment. Compounds with a hit are over-represented: about 7.3% of the library has one in this group of screens. The call rests on the fitted dose curve; in most records, active means well fitted curve in the direction sought with a large enough effect; inconclusive means small, poorly fitted or top-dose-only effect, or another doubt; inactive means no such curve, though single readings can be large; an effect the other way counts as inactive or inconclusive. Potency means the concentration at half of the fitted maximal effect.

Screening Cc1cccc(OCCCn2c(=O)oc3ccccc32)c1 returned FLuc counter inconclusive, Rab9 prom act 18.3%, Luc counter -1.7%, NPC1 promoter act -2.5%, ELG1 genotoxic inconclusive and SMN2 splice up 19.0%.
C#CC(CC)(CC)NC(=O)Nc1ccc(OCC)cc1 was read as FLuc counter -16.2%, Rab9 prom act -0.7%, Luc counter -1.3%, NPC1 promoter act 0.1%, ELG1 genotoxic 2.0% and SMN2 splice up 12.6%.
Screening O=C1NC(=O)N(CCc2ccc(F)cc2)C(=O)/C1=C/c1ccco1 returned FLuc counter inconclusive, Rab9 prom act -1.1%, Luc counter -5.2%, NPC1 promoter act 0.0%, ELG1 genotoxic 11.3% and SMN2 splice up -15.5%.
CC12CC[C@H]3[C@@H](CCC4(O)C[C@H](O)CCC34/C=N/NC(=O)c3ccccc3F)C1(O)CCC2C1=CC(=O)OC1 (some centres undefined) was read as FLuc counter -15.8%, Rab9 prom act -2.6%, NPC1 promoter act 3.0% and ELG1 genotoxic -2.6%.
Screening CC1CCN(CC(=O)c2ccccc2Cl)CC1 returned FLuc counter 10.7µM*, Rab9 prom act inconclusive, Luc counter -2.8%, NPC1 promoter act 22.7%, ELG1 genotoxic inconclusive and SMN2 splice up inconclusive.
COc1ccc(CN2C(=O)NC(=O)/C(=C\c3ccco3)C2=O)cc1 was read as FLuc counter 23.9µM*, Rab9 prom act -2.1%, Luc counter -2.1%, NPC1 promoter act -9.0%, ELG1 genotoxic -0.6% and SMN2 splice up 1.3%.
Screening O=C(c1ccc(CNS(=O)(=O)c2ccc(Br)cc2)cc1)N1CCC2(CC1)OCCO2 returned FLuc counter 6.3%, Rab9 prom act -5.8%, Luc counter -2.4%, NPC1 promoter act -3.0%, ELG1 genotoxic -4.7% and SMN2 splice up -31.9%.
O=C(CSc1ncnc2c1nnn2-c1ccc(F)cc1)NCC1CCCO1 (centres undefined) was read as FLuc counter 13.5µM*, Rab9 prom act 3.9%, Luc counter 6.2%, NPC1 promoter act -3.0%, ELG1 genotoxic 1.3% and SMN2 splice up -20.9%.
Screening CCN1CCN(c2nc3ccccc3s2)CC1 returned FLuc counter 10.7µM*, Rab9 prom act 2µM*, Luc counter 0.0%, NPC1 promoter act 2.24µM*, ELG1 genotoxic inconclusive and SMN2 splice up 11.2µM*.
O=C(CN1CCN(Cc2ccc(Cl)cc2)C1=O)N1CCC2(CC1)OCCO2 was read as FLuc counter 13.2%, Rab9 prom act -3.2%, Luc counter -3.8%, NPC1 promoter act -2.0%, ELG1 genotoxic -0.8% and SMN2 splice up -7.1%.
`CCCC(c1nnnn1Cc1cccs1)N1CCN(c2nc3ccccc3s2)CC1` (centres undefined) gave FLuc counter -0.2%, Rab9 prom act 0.6%, Luc counter 0.8%, NPC1 promoter act 2.1%, ELG1 genotoxic -18.1% and SMN2 splice up -71.3%.
For CC(=O)N1CCN(c2ccc(OCC3CO[C@@](Cn4ccnc4)(c4ccc(Cl)cc4Cl)O3)cc2)CC1 (some centres undefined) the results were Luc counter -5.0% and SMN2 splice up -68.6%.
`CC(=O)[O][Hg][c]1ccccc1` gave Luc counter 12.6µM* and SMN2 splice up -104.1%.
`Cc1cccc(NC(=O)CSc2ccc(-c3ccco3)nn2)c1` gave FLuc counter 26.9µM*, Rab9 prom act 13.9%, Luc counter 1.5%, NPC1 promoter act 0.7%, ELG1 genotoxic -1.1% and SMN2 splice up -37.2%.
For N#CCCn1cc(C=C2C(=O)NC(=O)NC2=O)c(-c2ccccc2)n1 the results were FLuc counter inconclusive, Rab9 prom act -0.8%, Luc counter -5.7%, NPC1 promoter act -0.6%, ELG1 genotoxic 0.1% and SMN2 splice up -1.3%.
For O=Cc1ccc(Cl)cc1Cl the results were SMN2 splice up -5.0%.
For CCOc1ccc(NC(=O)C(=S)NC2CCCCC2)cc1 the results were FLuc counter 13.5µM*, Rab9 prom act inconclusive, Luc counter -1.6%, NPC1 promoter act inconclusive, ELG1 genotoxic inconclusive and SMN2 splice up inconclusive.
For CCCCCCCC(=O)Cl the results were SMN2 splice up -3.1%.
`O=C(O)[C@H](Cc1cnc[nH]1)N1C(=O)c2ccccc2C1=O` gave Luc counter -1.2%[7.66 µM] and SMN2 splice up -3.0%[9.22 µM].
CCOc1ccc(/C=C/C(=O)C(C(N)=O)=C2SCCS2)cc1 was read as FLuc counter 1.69µM*, Rab9 prom act inconclusive, Luc counter -3.8%, NPC1 promoter act inconclusive, ELG1 genotoxic 8.4% and SMN2 splice up -27.5%.
COc1ccc(-c2cc(=NCCC(=O)O)c3cc(C)ccc3o2)cc1 was read as FLuc counter 13.5µM*, Rab9 prom act inconclusive, Luc counter 1.2%, NPC1 promoter act inconclusive and ELG1 genotoxic inconclusive.
For Cc1ccc(-c2nc3ccc(Cl)cc3n2OC(=O)N(C)C)cc1 the results were FLuc counter inconclusive, Rab9 prom act 3.16µM*, Luc counter -3.8%, NPC1 promoter act 3.16µM*, ELG1 genotoxic 2.91µM* and SMN2 splice up -15.0%.
Screening Cc1cc(C=C2C(=O)N(C)C(=S)N(C)C2=O)c(C)n1-c1ccncc1 returned FLuc counter 26.9µM*, Rab9 prom act -6.4%, NPC1 promoter act -2.7% and ELG1 genotoxic 8.1%.
For COc1ccc(NC(=O)CSc2nc(-c3ccco3)cc(C(F)(F)F)n2)cc1OC the results were FLuc counter 2.7% and SMN2 splice up -47.7%.
`O=C(CSc1ccccc1)N1CCC2(CC1)OCCO2` gave FLuc counter inconclusive, Rab9 prom act inconclusive, Luc counter -1.0%, NPC1 promoter act inconclusive, ELG1 genotoxic 10.3µM* and SMN2 splice up 12.6µM*.
For Cc1ccc(/C=C2/Sc3ccc(C(=O)N4CCC5(CC4)OCCO5)cc3NC2=O)cc1 the results were FLuc counter 15.1µM*, Rab9 prom act -1.7%, NPC1 promoter act -2.7% and ELG1 genotoxic -5.6%.
Screening O=C1/C(=C/c2ccc3c(c2)OCO3)N2CCC1CC2 returned FLuc counter -11.2%, Rab9 prom act 1.7%, Luc counter -0.5%, NPC1 promoter act 3.6%, ELG1 genotoxic 1.1% and SMN2 splice up 18.0%.
Screening CN(C)CCC(C#N)(c1ccccc1)c1ccccc1 returned Luc counter -1.0%[7.66 µM] and SMN2 splice up -8.3%[9.22 µM].
